Hits are enriched below; roughly 3.4% of the tested compounds scored in any of these assays.
PLCb3 inh: PLC-beta3 (human) inhibition, primary screen; Q01970; Purified PLC-beta3, fluorogenic substrate, fluorescence; inhibition, % at 12.2 µM; 0.18% of 370,000 active; in the data active means inhibition above about 11%
ADAM10 inh: inhibitors of human ADAM10; O14672; recombinant ADAM10, EDANS/DABCYL FRET peptide cleavage, 3 h; inhibition, % at 7 µM; 0.62% of 370,000 active; AID 720582;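 active means inhibition above a per-campaign cutoff equal to the mean of compounds falling between control-based bounds plus 3 SD, cut at about 20% in these data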
PLC-gamma1 inh: PLC-gamma1 (human) inhibition, primary screen | purified PLC-gamma1, fluorogenic substrate, fluorescence | inhibition, % at 12.2 µM | 0.84% of 370,000 active
sPLA2-III inh: Blocks human group III sPLA2 activity. AID 743126. inhibition, % at 12.2 µM. 0.56% of 370,000 active. Q9NZ20. QFRET BODIPY PC-A2 liposome hydrolysis, fluorescence;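 active means inhibition above mean plus 3 SD of compounds lying within the high and low control bounds, cut at about 19% in these data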
KLK7 zymogen act: activates the human kallikrein-7 zymogen; purified proKLK7, EDANS-DABCYL substrate fluorescence; 100% is mature enzyme control, 0% vehicle; 0.9% of 370,000 active; activation, % at 7 µM; P49862; AID 652039;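 active means activation above the mean of all tested compounds plus 3 SD, computed per campaign excluding outliers beyond control limits, cut at about 13% in these data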
ADAM17 inh: inhibitors of human ADAM17. P78536. recombinant ADAM17, EDANS/DABCYL FRET peptide cleavage. inhibition, % at 6.95 µM. 0.83% of 370,000 active;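 active means inhibition above the mean of compounds lying between control limits plus 3 SD, set per campaign, cut at about 8.5% in these data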
PLCg1 ctr: PLC-gamma1 inhibition, counter-screen for PLC-beta3 hits | 3.1% of 3,300 active | inhibition, % at 12.3 µM | purified PLC-gamma1, fluorogenic substrate, fluorescence | shares compounds with PLC-gamma1 inh
PLCbeta3 conf: human PLC-beta3 inhibition, confirmation; shares compounds with PLC-gamma1 inh; purified PLC-beta3, fluorogenic substrate fluorescence; inhibition, % at 12.3 µM; 1% of 3,300 active; in the data active means inhibition above about 11%
Numbers stand for hits. Unless noted, no stated cut-off is given here; in the data, active means inhibition above about 9.5%; inactive means the rest.

COc1ccc(-c2cc3ccccc3oc2=O)cc1 was read as PLCb3 inh inactive, ADAM10 inh inactive, PLC-gamma1 inh inactive, sPLA2-III inh inactive, KLK7 zymogen act inactive and ADAM17 inh inactive.
For COCOc1cccc(CN2CCC2(C)C(=O)Nc2ccc(C)cc2)c1 (configuration not stated) the results were PLCb3 inh inactive, ADAM10 inh inactive, PLC-gamma1 inh 12.9, sPLA2-III inh inactive, KLK7 zymogen act inactive, ADAM17 inh inactive, PLCg1 ctr inactive and PLCbeta3 conf inactive.
Screening COc1ccccc1CNC(=O)C[C@H]1CC[C@H]2[C@@H](COc3ccc(NC(=O)Nc4ccccc4)cc3C(=O)N2C)O1 returned PLCb3 inh inactive, ADAM10 inh inactive, PLC-gamma1 inh inactive, sPLA2-III inh inactive, KLK7 zymogen act inactive and ADAM17 inh inactive.
Screening Cc1c(C(=O)N/N=C/c2cccs2)nnn1-c1nonc1N returned PLCb3 inh inactive, ADAM10 inh inactive, PLC-gamma1 inh 12, sPLA2-III inh inactive, KLK7 zymogen act inactive, ADAM17 inh inactive, PLCg1 ctr inactive and PLCbeta3 conf inactive.
For COc1ccc(NC(=O)NC2(C)CCS(=O)(=O)C2)cc1 (configuration not stated) the results were PLCb3 inh inactive, ADAM10 inh inactive, PLC-gamma1 inh 11.6, sPLA2-III inh inactive, KLK7 zymogen act inactive, ADAM17 inh inactive, PLCg1 ctr inactive and PLCbeta3 conf inactive.
`CS(=O)(=O)N1CCN(c2ccccc2[N+](=O)[O-])CC1` gave PLCb3 inh inactive, ADAM10 inh inactive, PLC-gamma1 inh 15, sPLA2-III inh inactive, KLK7 zymogen act inactive, ADAM17 inh inactive, PLCg1 ctr inactive and PLCbeta3 conf inactive.
`COc1ccc(NC(=O)Cc2ccc(C)cc2)c([N+](=O)[O-])c1` gave PLCb3 inh 14, ADAM10 inh inactive, PLC-gamma1 inh inactive, sPLA2-III inh inactive, KLK7 zymogen act inactive, ADAM17 inh inactive, PLCg1 ctr inactive and PLCbeta3 conf inactive.
`O=C1c2oc3ccccc3c(=O)c2C(c2cccc(O)c2)N1CCCN1CCOCC1` (configuration not stated) gave PLCb3 inh inactive, ADAM10 inh inactive, PLC-gamma1 inh inactive, sPLA2-III inh inactive, KLK7 zymogen act inactive and ADAM17 inh inactive.
For CC(=O)Nc1ccc(Sc2ccc([N+](=O)[O-])o2)cc1 the results were PLCb3 inh inactive, ADAM10 inh inactive, PLC-gamma1 inh 10.2, sPLA2-III inh inactive, KLK7 zymogen act inactive, ADAM17 inh inactive, PLCg1 ctr inactive and PLCbeta3 conf inactive.
COCCCN1C(=O)[C@H](CC(=O)NCCC(C)C)[C@]2(C(=O)OC)CCCCC=C12 was read as PLCb3 inh inactive, ADAM10 inh inactive, PLC-gamma1 inh inactive, sPLA2-III inh inactive, KLK7 zymogen act inactive and ADAM17 inh inactive.
Cc1cc(C)cc(N(CCC#N)C(=O)CSc2nc3ccccc3c(=O)[nH]2)c1 was read as PLCb3 inh inactive, ADAM10 inh inactive, PLC-gamma1 inh 9.8, sPLA2-III inh inactive, KLK7 zymogen act inactive, ADAM17 inh inactive, PLCg1 ctr inactive and PLCbeta3 conf inactive.
CCCn1c(=O)c(F)cn(Cc2ccc(OC)c([N+](=O)[O-])c2)c1=O was read as PLCb3 inh 12.1, ADAM10 inh inactive, PLC-gamma1 inh inactive, sPLA2-III inh inactive, KLK7 zymogen act inactive, ADAM17 inh inactive, PLCg1 ctr inactive and PLCbeta3 conf inactive.
Screening COc1ccc(CN(C)C(=O)C2CCCN(c3nc4ccccc4o3)C2)cc1 (configuration not stated) returned PLCb3 inh inactive, ADAM10 inh inactive, PLC-gamma1 inh inactive, sPLA2-III inh inactive, KLK7 zymogen act inactive and ADAM17 inh inactive.
For Cc1c[nH]c2cccc(-c3ccc(Cl)cc3Cl)c12 the results were PLCb3 inh inactive, ADAM10 inh inactive, PLC-gamma1 inh inactive, sPLA2-III inh inactive, KLK7 zymogen act inactive and ADAM17 inh inactive.
CSC1=N/C(=C/c2cccnc2)C(=O)N1Cc1ccccc1 was read as PLCb3 inh inactive, ADAM10 inh inactive, PLC-gamma1 inh inactive, sPLA2-III inh inactive, KLK7 zymogen act inactive and ADAM17 inh inactive.
For C=CCN(Cc1ccc(Cl)s1)C(=O)c1ccc(F)c(S(=O)(=O)N2CCOCC2)c1 the results were PLCb3 inh inactive, ADAM10 inh inactive, PLC-gamma1 inh 80, sPLA2-III inh inactive, KLK7 zymogen act inactive, ADAM17 inh inactive, PLCg1 ctr inactive and PLCbeta3 conf inactive.
